This note sets out measurements from PubChem BioAssay (NCI).

SMILES strings stand for the structures. This is part of a sample that, as a whole, favours compounds with a hit. Of some 79,000 tested, about 15% had one in any assay. Unmarked numbers belong to inactive results. Calls of active or inactive are those of the source. Rule as the data show it: active = growth inhibition above about 70%; inactive = the rest.

Test [1] can be described thus: NCI Yeast Anticancer Drug Screen. Data for the rad50 strain (AID 155).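 Also: 0% = growth of vehicle-only cultures of the same strain.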 To be noted: S. cerevisiae rad50 strain growth inhibition, hits give high values; at 50.0 µM unless noted. In short, it runs like this: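 Cells are treated with compound, grown, and their growth is then scored against vehicle-only cultures of the same repair-deficient yeast strain.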
Test [2] in a line: NCI Yeast Anticancer Drug Screen. Data for the mec2-1 strain (AID 157). Particulars: S. cerevisiae mec2-1 strain, hits give high values; at 50.0 µM unless noted. In short, it runs like this: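 mec2-1 yeast strain, carrying an alteration in DNA damage repair or cell cycle control, was exposed to compounds; growth inhibition was measured relative to vehicle-treated controls.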
A short description of test [3]: NCI Yeast Anticancer Drug Screen. Data for the sgs1 mgt1 strain (AID 161).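 Also: 0% = growth of cultures given vehicle only.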 Particulars: S. cerevisiae sgs1 mgt1 strain, hits give high values; at 50.0 µM unless noted. In a few lines: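 This yeast growth screen uses a strain with defined DNA-repair lesions; compound-treated growth is compared with vehicle-treated growth.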
The nature of test [4]: NCI Yeast Anticancer Drug Screen. Data for the cln2 rad14 strain (AID 165).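 Also: 0% = growth equal to vehicle treated cultures.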 Particulars: S. cerevisiae cln2 rad14 strain, hits give high values; at 50.0 µM unless noted. In a few lines: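 Yeast carrying cln2 and rad14 alterations (cell cycle control and DNA damage repair) were exposed to compounds. Growth inhibition was measured against vehicle-treated controls.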
Test [5] is described as follows: NCI Yeast Anticancer Drug Screen. Data for the bub3 strain (AID 167). To be noted: S. cerevisiae bub3 mutant strain, hits give high values; at 50.0 µM unless noted. In a few lines:
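Part of a panel of yeast mutants defective in DNA damage repair or cell cycle regulation. Each strain is grown with compound, and inhibition is calculated relative to solvent-treated cultures.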

Test [6] in a line: NCI Yeast Anticancer Drug Screen. Data for the mlh1 rad18 strain (AID 175). To be noted: S. cerevisiae mlh1 rad18 strain growth inhibition, hits give high values; at 50.0 µM unless noted. In a few lines:
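Growth inhibition of the yeast strain was measured after compound exposure and expressed relative to vehicle-treated controls. The strain carries defined defects in DNA damage repair.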

In the case of `CSc1nc(N)c2cnn(Cc3ccccc3)c2n1`, the growth inhibition in test [1] is 28.4%; in test [2], 12.5%; in test [3] it was 34%; in test [4], 8.95%; in test [5], 31.4%; in test [6], 31.4%.
For the compound `COc1cccc(/C=C/c2cnc3ccccc3n2)c1OC`, the growth inhibition in test [1] is -1.25%; in test [2], 13.8%; in test [3], -10.2%; in test [4], 10.7%; in test [5], -6.7%; in test [6], -52.1%.
Regarding `O=C(c1ccccc1)c1cccc(C(=O)c2ccccc2)c1`, the growth inhibition in test [1] was -2.1%; in test [2], -11.3%; in test [3], -12.9%; in test [4] it was 4.65%; in test [5], 7.35%; in test [6] it was -16.6%.
For the compound `O=C1c2cc([N+](=O)[O-])ccc2-c2ccc3c4ccc5c6c(ccc(c7ccc1c2c73)c64)C(=O)c1cc([N+](=O)[O-])ccc1-5`, the growth inhibition in test [1] was 14%; in test [2], -10.6%; in test [3] it was -3.15%; in test [4] it was 21.4%; in test [5], -35.2%; in test [6] it was 26.1%.
`C=CCOc1cc2c(cc1C(CC)c1ccc(OCc3ccccc3)cc1)OCO2` (stereo not given): the growth inhibition in test [1] is 31.9%; in test [2], 5.2%; in test [3], -2.85%; in test [4], 13.9%; in test [5] it was 0.9%; in test [6], -10.2%.
Consider `C[N+](C)(CCCCCCCCCC[N+](C)(C)CC(=O)c1ccccc1)CC(=O)c1ccccc1`, for which the growth inhibition is 36.2% in test [1]; -7.25% in test [2]; 24.7% in test [3]; -11.8% in test [4]; 0.4% in test [5]; 18.1% in test [6].
`Nc1cccc(S(=O)(=O)NNc2cc(Cl)ccc2Cl)c1`: the growth inhibition in test [1] is 98.7% (active); in test [2], 98.6% (active); in test [3], 98.8% (active); in test [4], 98.8% (active); in test [5], 98.3% (active); in test [6] it was 99% (active).
Turning to `COc1ccc2c(c1)c(C)cc[n+]2C`, the growth inhibition in test [1] was -3.3%; in test [2], 8.5%; in test [3], -5.9%; in test [4], -9.65%; in test [5], -3.05%; in test [6], -19.3%.
With `NC(=O)C(N)CC12CC3CC(CC(C3)C1)C2` (stereo not given), the growth inhibition was -6% in test [1]; -18.2% in test [2]; -10.6% in test [3]; 17.7% in test [4]; 10.7% in test [5]; -4.7% in test [6].
As for `Cc1nc(SCC(=O)Nc2ccccc2)c2sc(=S)n(-c3ccccc3)c2n1`, the growth inhibition in test [1] is -45.9%; in test [2], -10.2%; in test [3] it was -0.05%; in test [4], -5.35%; in test [5] it was -19.9%; in test [6], -18.4%.
For the compound `CCC(=O)C(C)=O`, the growth inhibition in test [1] is 16.9%; in test [2], 3.9%; in test [3] it was 13.1%; in test [4], -4%; in test [5], 0.15%; in test [6], 11.7%.
Turning to `C=C1C(=O)OCC1C(=O)OCC` (stereo not given), the growth inhibition in test [1] was 9.35%; in test [2], 7.7%; in test [3], -0.35%; in test [4], 3.35%; in test [5] it was -24.8%; in test [6], 14.2%.
For the compound `O=C(CC(CC(=O)C(c1ccccc1)c1ccccc1)c1ccccc1)C(c1ccccc1)c1ccccc1`, the growth inhibition in test [1] is 45.9%; in test [2], 18%; in test [3], 61.9%; in test [4], -0.6%; in test [5], -8.3%; in test [6], 29.6%.
For the compound `COCC(Br)C(OC)OC` (stereo not given), the growth inhibition in test [1] is 37.5%; in test [2], 9.1%; in test [3] it was 58.9%; in test [4], -1.05%; in test [5] it was 5.75%; in test [6], 68.3%.
Turning to `c1ccc2c(c1)Cc1cc3ccccc3cc1C2`, the growth inhibition in test [1] was -32.2%; in test [2], -44.9%; in test [3], -29.5%; in test [4], 0.75%; in test [5] it was -33.2%; in test [6], -27.8%.
Consider `COc1cc(OC)c(-c2cc(=O)c3c(OC)c(OC)c(OC)c(OC)c3o2)cc1OC`, for which the growth inhibition in test [1] was -2.95%; in test [2], -3.8%; in test [3] it was -2.8%; in test [4] it was -44%; in test [5] it was 36.2%; in test [6] it was -21.1%.
On to `O=C(Cc1nc2ccc(C(=O)c3ccccc3)cc2[nH]c1=O)C(=O)Nc1ccc(C(F)(F)F)cc1[N+](=O)[O-]`, for which the growth inhibition in test [1] was 8.45%; in test [2], 14.7%; in test [3], -3.9%; in test [4] it was -6.25%; in test [5], -12.1%; in test [6], 18.1%.
For the compound `CC(C)(Br)C(Br)CCC(C)(Br)C(Br)CO` (stereo not given), the growth inhibition in test [1] is 10.9%; in test [2], -0.7%; in test [3], -3.8%; in test [4] it was -12.1%; in test [5], 0.55%; in test [6], -1.3%.
Regarding `CC(C)N(Cc1ccccc1)S(=O)(=O)c1n[nH]c(C(C)(C)C)n1`, the growth inhibition in test [1] is 3.2%; in test [2] it was -27.1%; in test [3] it was -3.65%; in test [4], -5.8%; in test [5], -6.75%; in test [6], -0.75%.
For `O=S1(=O)C(c2ccccc2)=C1c1ccccc1`, the growth inhibition in test [1] is -6.95%; in test [2], 6.55%; in test [3], 8.6%; in test [4], 24.6%; in test [5] it was -11.7%; in test [6], 17.6%.
